Laboratory results reported in PubChem BioAssay (Tox21).
Where “and” joins values, the source holds several entries; their conditions need not be identical. Equal entries are not always repeated. A number with no mark means an inactive call. Where a call stands in place of a potency, no number is given. Calls of active or inactive are those of the source. Unless noted, the call rests on the fitted dose curve.

biological target: Gonadotropin-releasing hormone receptor (Homo sapiens) (UniProt P30968); assay: Human gonadotropin-releasing hormone receptor (GnRHR) small molecule agonists, calcium flux assay in GnRHR-HEK293 cells (AID 1920063); details: calcium flux fluorescence, agonist mode; series mostly up to 57.6 µM; further: nearly all actives have a fitted effect of over 35% in size
Summary of the method: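 Stable human GnRHR HEK293 line. 18 h plating, then calcium dye for 1 h at 37 C. Agonist-mode compound addition from DMSO stocks; fluorescence monitored 3 min.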
Potency means the concentration at half of the fitted maximal effect.

Chain of Gonadotropin-releasing hormone receptor (Homo sapiens) (P30968 whole entry, looked up): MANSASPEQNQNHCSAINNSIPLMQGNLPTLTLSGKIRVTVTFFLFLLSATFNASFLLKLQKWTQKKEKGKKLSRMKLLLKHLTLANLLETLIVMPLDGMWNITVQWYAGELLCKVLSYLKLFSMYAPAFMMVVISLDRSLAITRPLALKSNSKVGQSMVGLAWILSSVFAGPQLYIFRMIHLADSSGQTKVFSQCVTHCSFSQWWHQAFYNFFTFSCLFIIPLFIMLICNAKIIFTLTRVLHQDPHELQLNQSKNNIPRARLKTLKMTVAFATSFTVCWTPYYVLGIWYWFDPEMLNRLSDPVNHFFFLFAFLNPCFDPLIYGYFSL

Compound	Potency	activity change
S=C(NC1CCCCC1)NC1CCCCC1	inactive	
O=c1cc(-c2ccccc2)oc2ccccc12	inactive	
CC(C)(N=C=O)c1cccc(C(C)(C)N=C=O)c1	inactive	
Nc1cccc(N)n1	inactive	
O=S(=O)(Oc1ccc(Cl)cc1Cl)c1ccccc1	inactive	
C[N+](C)(C)CC(O)CCl (configuration not stated)	inactive	
Cn1sccc1=O	inactive	
NCCNCCNCCNCCN	inactive	
COc1ccc(N)c(C)c1	inactive	
O=C(O)c1ccc(C(=O)O)c(C(=O)O)c1	inactive	
CCCCCCCCCCCC(=O)N(C)CC(=O)O	inactive	
CCC(C)NC(N)=O (configuration not stated)	inactive	
CC(=O)OC1CC(C)OC(C)O1 (configuration not stated)	inactive	
CC(C)CC(C)O (configuration not stated)	inactive	
COCc1ccc(COC)cc1	inactive	
CCCCNc1ccccc1	inactive	
CCCCC(CC)COC(C)=O (configuration not stated)	inactive	
O=C1CCCCC1	inactive	
CCC(C)c1ccccc1O (configuration not stated)	inactive	
Cc1cccc(C)c1[N+](=O)[O-]	inactive	

Compound	Potency	activity change
N#Cc1ccc(C2CCCc3cncn32)cc1 (configuration not stated)	inactive	
CC(=O)OC/C=C(\C)CC/C=C(\C)CCC=C(C)C	inactive	
O=C1CCC(=O)O1	inactive	
CS(=O)(=O)c1ccc(Cl)cc1	inactive	
Cc1cccnc1	inactive	
CS(=O)(=O)O	inactive	
CNCCS(=O)(=O)O	inactive	
NC(=Nc1ccccc1)Nc1ccccc1	5.49 µM (active) and 15.1 µM (active)	
O=C(O)c1ccccc1C(c1ccc(O)cc1)c1ccc(O)cc1	inactive	
CN1Cc2c(N)cccc2C(c2ccccc2)C1 (configuration not stated)	inactive	
CO[C@H]1C=CO[C@@]2(C)Oc3c(C)c(O)c4c(O)c(c(/C=N/N5CCN(C)CC5)c(O)c4c3C2=O)NC(=O)/C(C)=C\C=C[C@H](C)[C@H](O)[C@@H](C)[C@@H](O)[C@@H](C)[C@H](OC(C)=O)[C@@H]1C	inactive	
C[n+]1ccn(CCO)c1	inactive	
CCOC(=O)c1c(C)n(C)c2ccc(O)cc12	inactive	
CC1=CC[C@@H]2C[C@H]1C2(C)C		0.0518% [at 11.8 µM, stronger effect = higher value]
c1ccc2c(c1)-c1cccc3c1c-2cc1ccccc13	inactive	
C=CC(=O)NCOCCCC	inactive	
O=[N+]([O-])c1ccc2nc[nH]c2c1	inactive	
CCCCCCCO	inactive	
CCCCCCCCCCCCCCCCCCOCC(O)CO (configuration not stated)	inactive	

biological target: KiSS-1 receptor (Homo sapiens) (UniProt Q969F8); assay: Human kisspeptin (KISS1R) small molecule agonists, calcium flux assay in KISS1R-HEK293 cells (AID 1920064; active means well fitted activation curve with a large enough effect in the repeat runs); details: KISS1R-HEK293, calcium flux fluorescence, agonist; series mostly up to 76.8 µM
Summary of the method: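 After overnight (18 h) culture at 37 C/5% CO2, human KISS1R-HEK293 cells received calcium dye for 1 h, then test compound; emission at 540 nm (excitation 480 nm) was tracked for 3 min.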

Chain of KiSS-1 receptor (Homo sapiens) (Q969F8 whole entry, looked up): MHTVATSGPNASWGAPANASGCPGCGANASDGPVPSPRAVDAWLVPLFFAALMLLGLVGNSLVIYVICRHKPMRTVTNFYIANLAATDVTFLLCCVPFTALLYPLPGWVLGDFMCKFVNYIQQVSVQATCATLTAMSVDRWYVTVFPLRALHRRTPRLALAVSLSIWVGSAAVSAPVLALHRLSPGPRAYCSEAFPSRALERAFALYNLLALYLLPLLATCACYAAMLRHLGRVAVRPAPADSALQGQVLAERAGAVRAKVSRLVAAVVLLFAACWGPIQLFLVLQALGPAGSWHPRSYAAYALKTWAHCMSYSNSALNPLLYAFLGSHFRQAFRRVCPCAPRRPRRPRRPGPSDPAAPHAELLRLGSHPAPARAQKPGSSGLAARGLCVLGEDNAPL

Compound	Potency	activation
S=C(NC1CCCCC1)NC1CCCCC1	inactive	
O=c1cc(-c2ccccc2)oc2ccccc12	inactive	
CC(C)(N=C=O)c1cccc(C(C)(C)N=C=O)c1	inactive	
Nc1cccc(N)n1	inactive	
O=S(=O)(Oc1ccc(Cl)cc1Cl)c1ccccc1	inactive	
C[N+](C)(C)CC(O)CCl (configuration not stated)	inactive	
Cn1sccc1=O	inactive	
NCCNCCNCCNCCN	inactive	
COc1ccc(N)c(C)c1	inactive	
O=C(O)c1ccc(C(=O)O)c(C(=O)O)c1	inactive	
CCCCCCCCCCCC(=O)N(C)CC(=O)O	inactive	
CCC(C)NC(N)=O (configuration not stated)	inactive	
CC(=O)OC1CC(C)OC(C)O1 (configuration not stated)	inactive	
CC(C)CC(C)O (configuration not stated)	inactive	
COCc1ccc(COC)cc1	inactive	
CCCCNc1ccccc1	inactive	
CCCCC(CC)COC(C)=O (configuration not stated)	inactive	
O=C1CCCCC1	inactive	
CCC(C)c1ccccc1O (configuration not stated)	inactive	
Cc1cccc(C)c1[N+](=O)[O-]	inactive	

Compound	Potency	activation
N#Cc1ccc(C2CCCc3cncn32)cc1 (configuration not stated)	inactive	
CC(=O)OC/C=C(\C)CC/C=C(\C)CCC=C(C)C	inactive	
O=C1CCC(=O)O1	inactive	
CS(=O)(=O)c1ccc(Cl)cc1	inactive	
Cc1cccnc1	inactive	
CS(=O)(=O)O	inactive	
CNCCS(=O)(=O)O	inactive	
NC(=Nc1ccccc1)Nc1ccccc1	21.4 µM (active) and 23.9 µM (active)	
O=C(O)c1ccccc1C(c1ccc(O)cc1)c1ccc(O)cc1	inactive	
CN1Cc2c(N)cccc2C(c2ccccc2)C1 (configuration not stated)	inactive	
CO[C@H]1C=CO[C@@]2(C)Oc3c(C)c(O)c4c(O)c(c(/C=N/N5CCN(C)CC5)c(O)c4c3C2=O)NC(=O)/C(C)=C\C=C[C@H](C)[C@H](O)[C@@H](C)[C@@H](O)[C@@H](C)[C@H](OC(C)=O)[C@@H]1C	inactive	
C[n+]1ccn(CCO)c1	inactive	
CCOC(=O)c1c(C)n(C)c2ccc(O)cc12	inactive	
CC1=CC[C@@H]2C[C@H]1C2(C)C		-0.901% [at 15.8 µM]
c1ccc2c(c1)-c1cccc3c1c-2cc1ccccc13	inactive	
C=CC(=O)NCOCCCC	inactive	
O=[N+]([O-])c1ccc2nc[nH]c2c1	inactive	
CCCCCCCO	inactive	
CCCCCCCCCCCCCCCCCCOCC(O)CO (configuration not stated)	inactive	

system: not listed separately; assay: G protein-coupled receptor (GPCR) small molecule agonists, calcium flux assay: HEK293 wild type cell line counter screen (AID 1920065); details: HEK293 WT calcium flux, fluorescence, agonist mode; series mostly up to 57.6 µM
Summary of the method: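 Following 18 h incubation at 37 C/5% CO2, plates got calcium dye for 1 h; compounds, ATP or DMSO were then pinned in and fluorescence followed kinetically (480/540 nm).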

Compound	Potency	activation
S=C(NC1CCCCC1)NC1CCCCC1	inactive	
O=c1cc(-c2ccccc2)oc2ccccc12	inactive	
CC(C)(N=C=O)c1cccc(C(C)(C)N=C=O)c1	inactive	
Nc1cccc(N)n1	inactive	
O=S(=O)(Oc1ccc(Cl)cc1Cl)c1ccccc1	inactive	
C[N+](C)(C)CC(O)CCl (configuration not stated)	inactive	
Cn1sccc1=O	inactive	
NCCNCCNCCNCCN	inactive	
COc1ccc(N)c(C)c1	inactive	
O=C(O)c1ccc(C(=O)O)c(C(=O)O)c1	inactive	
CCCCCCCCCCCC(=O)N(C)CC(=O)O	inactive	
CCC(C)NC(N)=O (configuration not stated)	inactive	
CC(=O)OC1CC(C)OC(C)O1 (configuration not stated)	inactive	
CC(C)CC(C)O (configuration not stated)	inactive	
COCc1ccc(COC)cc1	inactive	
CCCCNc1ccccc1	inactive	
CCCCC(CC)COC(C)=O (configuration not stated)	inactive	
O=C1CCCCC1	inactive	
CCC(C)c1ccccc1O (configuration not stated)	inactive	
Cc1cccc(C)c1[N+](=O)[O-]	inactive	

Compound	Potency	activation
N#Cc1ccc(C2CCCc3cncn32)cc1 (configuration not stated)	inactive	
CC(=O)OC/C=C(\C)CC/C=C(\C)CCC=C(C)C	inactive	
O=C1CCC(=O)O1	inactive	
CS(=O)(=O)c1ccc(Cl)cc1	inactive	
Cc1cccnc1	inactive	
CS(=O)(=O)O	inactive	
CNCCS(=O)(=O)O	inactive	
NC(=Nc1ccccc1)Nc1ccccc1	15.5 µM (active)	
O=C(O)c1ccccc1C(c1ccc(O)cc1)c1ccc(O)cc1	inactive	
CN1Cc2c(N)cccc2C(c2ccccc2)C1 (configuration not stated)	inactive	
CO[C@H]1C=CO[C@@]2(C)Oc3c(C)c(O)c4c(O)c(c(/C=N/N5CCN(C)CC5)c(O)c4c3C2=O)NC(=O)/C(C)=C\C=C[C@H](C)[C@H](O)[C@@H](C)[C@@H](O)[C@@H](C)[C@H](OC(C)=O)[C@@H]1C	inactive	
C[n+]1ccn(CCO)c1	inactive	
CCOC(=O)c1c(C)n(C)c2ccc(O)cc12	inactive	
CC1=CC[C@@H]2C[C@H]1C2(C)C		-1.47% [at 11.8 µM]
c1ccc2c(c1)-c1cccc3c1c-2cc1ccccc13	inactive	
C=CC(=O)NCOCCCC	inactive	
O=[N+]([O-])c1ccc2nc[nH]c2c1	inactive	
CCCCCCCO	inactive	
CCCCCCCCCCCCCCCCCCOCC(O)CO (configuration not stated)	inactive	
